# In the library only some 19% were active in any assay of this set; here they are far more common.
# IL1B secr inh = inhibitors of inflammasome signaling (IL-1 beta secretion); THP-1 LPS/ATP IL-1B secretion, AlphaLISA, 16 h; active compounds read low; activity change, % at 57.5 µM; 360,000 tested, 4.7% active; AID 743279; in the data active = activity change below about -50%; inconclusive = mostly about -30% to -49%
#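 THP-1 cells pretreated 1 hr with compounds (up to 57.5 uM final), then stimulated with LPS (250 ng/mL final) plus ATP (1.25 mM final); secreted IL-1B measured by AlphaLISA after 16 hr, decreased signal indicating inhibition.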
# Giardia kill = Giardia lamblia killing; activity change, % at 7.66 µM, hits read low; AID 540267; Giardia lamblia trophozoite viability; 340,000 tested, 0.15% active; in the data active = activity change below about -80%; inconclusive = between about -30% and that limit;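 note: parasites exposed to compound for two days anaerobically before the ATP read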
#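 Compounds were tested on trophozoites seeded at 100 cells/well and held 48 hrs at 37 deg C anaerobically. An ATP-based luminescent kit measured the remaining live cells.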
# ELG1 DNA repair = ELG1-dependent DNA repair inhibition | Potency, µM (series often up to 46.1 µM), inactives show at the top dose activity change, negative = inhibition, hits mostly inhibitors | HEK293T ELG1-luciferase reporter, luminescence, 16 h; DNA damage induced by 5-fluorouridine | 330,000 tested, 2.3% active; note: potency is the fitted concentration of half-maximal effect; nearly all actives have a fitted effect of over 55% in size
#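 Reporter activity after DNA damage by 5-fluorouridine is monitored. Compound-treated cells incubate 16 hr at 37 °C, then ONE-Glo is added for 30 min before luminescence reading.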
# DT40 TDP1 no CPT = qHTS for Inhibitors of human tyrosyl-DNA phosphodiesterase 1 (TDP1): qHTS in cells in absence of CPT; 420,000 tested, 15% active; AID 686978, 2013; DT40 Tdp1-/- hTDP1 cells, no CPT, ATP luminescence, 48 h; Potency, µM (highest dose often 46.2 µM), without a hit: at the top dose activity change, negative = growth inhibition, hits mostly inhibitors; note: potency is the fitted concentration of half-maximal effect; nearly all actives have a fitted effect of over 55% in size
#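 Chicken DT40 Tdp1-/- cells complemented with human TDP1, screened without camptothecin (DMSO vehicle only), 400 cells/well. Compounds pin-transferred, cells incubated at 37 °C for at least 48 hr. Growth read as ATP-dependent luminescence (CellTiter-Glo, 30 min at RT).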
# DT40 TDP1 CPT = growth inhibition of DT40 Tdp1-/-;hTDP1 cells with camptothecin (screen for TDP1 inhibitors); Potency, µM (titrated, usually from 46.2 µM), inactives show at the highest dose activity change, negative = growth inhibition, hits mostly inhibitors; chicken DT40 Tdp1-/-;hTDP1 cells + 20 nM CPT, ATP luminescence, 48 h; 420,000 tested, 12% active; note: potency is the fitted concentration of half-maximal effect; nearly all actives have a fitted effect of over 55% in size
#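 Cell growth measured by CellTiter-Glo luminescence after a minimum 48 h, 37 C compound exposure with 20 nM CPT in Tdp1-knockout DT40 cells stably expressing hTDP1, seeded 400/well; qHTS titration format.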
# TDP1 block = blocks human tyrosyl-DNA phosphodiesterase 1. 350,000 tested, 0.28% active. recombinant TDP1, AlphaScreen DNA substrate cleavage. Potency, µM (top dose mostly 130 µM), for the others: top-dose activity change, negative = inhibition, usual class: inhibitors. Q9NUW8. AID 485290; note: potency is the fitted concentration of half-maximal effect; nearly all actives have a fitted effect of over 40% in size
# Target sequence (Q9NUW8 whole entry, looked up): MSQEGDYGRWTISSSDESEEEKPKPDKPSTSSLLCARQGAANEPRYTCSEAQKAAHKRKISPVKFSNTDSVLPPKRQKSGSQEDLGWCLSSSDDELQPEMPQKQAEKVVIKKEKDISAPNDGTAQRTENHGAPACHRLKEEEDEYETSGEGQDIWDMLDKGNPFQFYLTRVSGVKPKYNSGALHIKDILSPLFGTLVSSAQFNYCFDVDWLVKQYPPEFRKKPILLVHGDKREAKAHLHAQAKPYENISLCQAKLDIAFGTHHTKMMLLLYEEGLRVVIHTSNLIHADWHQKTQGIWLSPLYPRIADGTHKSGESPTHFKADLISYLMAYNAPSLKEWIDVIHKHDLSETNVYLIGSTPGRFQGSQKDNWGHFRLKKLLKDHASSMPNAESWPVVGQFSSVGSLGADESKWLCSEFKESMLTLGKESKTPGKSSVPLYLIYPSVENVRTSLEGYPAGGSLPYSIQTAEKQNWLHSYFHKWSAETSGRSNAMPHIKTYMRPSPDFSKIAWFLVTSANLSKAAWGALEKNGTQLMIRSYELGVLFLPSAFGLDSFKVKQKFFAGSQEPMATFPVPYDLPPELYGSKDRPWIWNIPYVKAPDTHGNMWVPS
#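 E. coli-derived human Tdp1, 1 nM final. Cpd preinc 15 min RT; substrate 15 nM final, 5 min RT; AS bead mix 10 ug/ml final, 10 min RT. Signal loss = tyrosine-FITC cleavage. No-enzyme wells = max signal.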
# Starred values were filed as active, the others as inactive; i = inactive; ? = inconclusive; / = no result given; [ ] = another dose, or the depositor's remark. Unless noted, calls come from the whole dose curve; as a rule, active = well fitted curve in the direction sought with a large enough effect; inconclusive = small, poorly fitted or top-dose-only effect, or another doubt; inactive = no such curve, though single readings can be large; an effect the other way counts as inactive or inconclusive. % is set by controls: 0 for no effect and ±100 for the full control effect.
SMILES,IL1B secr inh,Giardia kill,ELG1 DNA repair,DT40 TDP1 no CPT,DT40 TDP1 CPT,TDP1 block
CC(C)CC(=O)NC(Nc1ccccc1F)C(Cl)(Cl)Cl (centres undefined),-5.8,-0.7,-10.5%,?,?,-1.0%
Cc1nn(Cc2ccc(Cl)cc2)c(C)c1NC(=O)c1c(-c2ccccc2)noc1C,3.6,8.1,13µM*,-29.9%,16.4µM*,-10.8%[56.1 µM]
CCCCOc1cccc(C(=O)N(Cc2ccc(Br)o2)C2CCS(=O)(=O)C2)c1 (centres undefined),/,/,/,16.4µM*,18.4µM*,-1.6%
CN(C)c1c(Br)cc(C=O)cc1Br,/,/,/,-19.1%,6.4%,/
CC(C)(C)[C@H]1COC(=O)[C@H](NC(=O)OCC2c3ccccc3-c3ccccc32)C/C=C\C[C@@H](CC(=O)N[C@@H](CO)Cc2ccccc2)C(=O)N1,20.9,10.5,?,?,7.31µM*,-4.8%
COc1ccc2cc(C(=O)C3CCCN(C(=O)c4cccnc4)C3)ccc2c1 (centres undefined),-29.7,-18.3,5.6%,?,?,5.7%
Cc1ccc(C[n+]2cc(-c3ccc(Cl)cc3)n3c2CCC3)cc1,-92.5*,6.5,4.61µM*,2.31µM*,5.17µM*,9.6%
COc1ccc(Oc2nc(SC)nc3ccccc23)cc1,-18.8,-14.1,-10.8%,?,?,2.8%
CCOC(=O)N1CCC(NC(=O)c2ccc3c(c2)N=C(CC)c2ccccc2S3)CC1,-22.3,0.1,?,?,?,4.7%
COc1ccc(Cc2nc3ccc(C(=O)NCc4ncc(C)[nH]4)cc3o2)cc1OC,0.0,5.9,28.5%,11.9%,-25.3%,1.7%
C(=C\c1ccccc1)/CN1CCN(C(c2cc3ccccc3o2)c2nnnn2C2CCCC2)CC1 (centres undefined),-20.3,/,/,?,?,/
Cc1cc(C)nc(-n2nc(C)cc2Nc2ccccc2)n1,-0.4,-16.6,?,5.17µM*,2.59µM*,9.1%
N=c1c(C(=O)NCc2ccccc2)cc2c(=O)n3ccccc3nc2n1CCCN1CCOCC1,1.9,4.4,0.3%,?,-2.9%,7.2%
CC(C)c1nnc(NC(=O)C2CCN(C(=O)C(C)(C)C)CC2)s1,/,9.2,/,1.0%,5.7%,/
NC(CSS(=O)(=O)O)=NCCC12CC3CC(CC(O)(C3)C1)C2,7.2,-14.6,?,4.6%,9.3%,2.6%
CCCn1c(N)c(C(=O)CSc2nc3ncc(Cl)cc3[nH]2)c(=O)n(C)c1=O,53.4,-25.3,4.1%,21.4%,-20.6%,28.2µM*
COCCN(Cc1ccccc1)C(=O)c1cccc(S(=O)(=O)N2CCN(c3ccc(F)cc3)CC2)c1,-20.4,-2.4,?,18.4µM*,?,/
Cc1ccc(NC(=O)Nc2c(C)n(C)n(-c3ccccc3)c2=O)cc1C,13.1,13.3,-11.7%,23.1µM*,16.4µM*,2.5%
Cc1ccc(C)c(OCC(=O)Nc2ccccc2C(=O)N2CCOCC2)c1,-1.4,-3.8,-3.5%,?,0.4%,3.6%
NC(=S)NN=C1CCCCC12CCCC2,3.1,-16.5,/,?,?,/
O=C(CCc1nc2cccnc2n1Cc1cccs1)Nc1cccc(C(F)(F)F)c1,/,/,/,10.3µM*,16.4µM*,3.8%
CCOc1cc(C(=S)N2CCCCC2)ccc1OS(=O)(=O)c1ccc(Cl)cc1,-8.2,-0.3,?,23.1µM*,16.4µM*,3.9%
COc1ccc(C2=CC(c3c(C)nn(-c4ccccc4)c3Cl)n3nnnc3N2)cc1OC (centres undefined),-67.2*,-17.0,?,14.6µM*,?,8.3%
COc1ccccc1N1CCN(C(=O)c2sc3ncn(CC(=O)N4CCC(C)CC4)c(=O)c3c2C)CC1,19.4,-3.1,-0.5%,1.84µM*,?,2.0%
O=C(COc1cc2oc(=O)cc(-c3ccccc3)c2cc1Cl)NCCN1CCOCC1,23.2,-15.4,0.8%,7.31µM*,4.11µM*,2.4%
SMILES,IL1B secr inh,Giardia kill,ELG1 DNA repair,DT40 TDP1 no CPT,DT40 TDP1 CPT,TDP1 block
COc1ccc(F)c(CN(C)CC2CCCN(CCc3ccc(F)cc3)C2)c1 (centres undefined),-57.8*,?,-10.5%,16.4µM*,?,4.5%
CCOC(=O)N1CCN(S(=O)(=O)c2ccc(C)c(C(=O)NC3CCCCC3)c2)CC1,16.1,-10.8,-16.9%,-25.1%,-4.0%,-5.7%
Nc1nc(-c2ccc(F)cc2)cs1,-3.8,-9.2,?,-14.2%,-6.1%,-1.2%
CCCc1cc(=O)oc2cc(OCC(=O)Nc3ccccn3)ccc12,-3.7,-10.9,?,?,-16.0%,-1.6%
Cc1ccc(S(=O)(=O)c2ccc([N+](=O)[O-])o2)cc1,-99.6*,19.9,/,0.184µM*,0.0326µM*,/
Cc1cc(C)c(NS(=O)(=O)c2cc(-c3cnc(C4CC4)o3)ccc2C)c(C)c1,/,/,/,?,-21.0%,-6.2%
O=C(c1cccs1)N1CCC(c2nc3c(nnn3Cc3ccccc3Cl)c(=O)[nH]2)CC1,-22.0,-12.7,-9.6%,?,-5.1%,/
CCCCn1nnnc1C(c1cccs1)N1CCN(C/C=C/c2ccccc2)CC1 (centres undefined),-0.2,/,/,23.1µM*,20.6µM*,/
O=C(c1ccc(Cl)cc1)N1CCN(CCOc2ccccc2)CC1,-6.8,10.4,-22.2%,-12.1%,-0.3%,/
CC(C)CNC(=O)C1C(=O)Nc2ccccc2C(=O)N1C1CCCCC1 (centres undefined),-11.1,/,/,-6.6%,3.5%,/
COc1cc(CNCCSc2nnnn2C)cc(Cl)c1OCc1ccccc1,/,/,/,?,?,3.2%
CCCc1[nH]nc2c1C(c1cn[nH]c1-c1ccc(F)cc1)C(C#N)=C(N)O2 (centres undefined),-90.2*,21.1,-3.8%,10.3µM*,9.2µM*,8.1%
COc1ccc(-c2c(-c3cc(OC)cc(OC)c3)n(C)c3ccc(-c4ccc5c(c4)OCCO5)cc23)cc1,4.9,-0.6,?,?,-24.5%,4.5%
Cc1nc2cccnc2n1C1CCN(S(=O)(=O)N(C)C)CC1,/,/,/,?,3.7%,5.3%

# Screening results from PubChem BioAssay.
